PAFAH1B2 FP inh – PAFAH1B2 (human) inhibition; P68402; recombinant PAFAH1B2, FP-rhodamine activity probe, fluorescence polarization; inhibition, % at 3.39 µM; actives 1.2% (n = 340,000);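 active means inhibition above the mean of all tested compounds plus 3 SD, cut at about 24% in these data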;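 further: 0% = enzyme with DMSO and 100% = wells lacking PAFAH1B2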
PME-1 primary – PME-1 (human) inhibition; Q9Y570; recombinant PME-1, FP-Rh probe fluorescence polarization; inhibition, % at 5.9 µM; actives 0.53% (n = 320,000); AID 2130;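 active means inhibition above the campaign mean of all compounds plus 3 SD, cut at about 26% in these data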;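 further: competitive labeling of PME-1 active site by serine hydrolase directed probe; 0% = PME-1 with DMSO and 100% = wells lacking PME-1 enzyme; inhibitors block probe labeling so polarization falls and inhibition rises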
PAFAH2 inh – PAFAH2 (human) inhibition; Q99487; recombinant PAFAH2, FP-rhodamine activity probe, fluorescence polarization; inhibition, % at 3.39 µM; actives 0.99% (n = 340,000); AID 492956;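 active means inhibition above the mean over all tested compounds plus 3 SD, cut at about 30% in these data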;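 further: inhibitors block probe labeling of enzyme so polarization drops; 0% = enzyme with DMSO and 100% = wells lacking PAFAH2 protein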
Fam108B inh – counter-screen for RBBP9 inhibitors: inhibitors of mouse Fam108B; AID 1947; actives 0.33% (n = 300,000); inhibition, % at 9.51 µM; recombinant Fam108B, FP-Rh probe fluorescence polarization;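 active means inhibition above the screen mean inhibition plus 3 SD, computed separately per campaign, cut at about 18% in these data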;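 further: inhibitors lower polarization as less probe binds the enzyme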
PAFAH1B3 FP inh – blocks human PAF acetylhydrolase 1B catalytic subunit 3; AID 492972; inhibition, % at 3.39 µM; recombinant PAFAH1B3, FP-rhodamine probe, fluorescence polarization; actives 0.28% (n = 340,000);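 active means inhibition above the screen-wide average of all tested compounds plus 3 SD, cut at about 25% in these data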;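 further: 0% = enzyme with DMSO only and 100% = wells lacking PAFAH1B3 protein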
Target sequence (Q15102 whole entry, looked up): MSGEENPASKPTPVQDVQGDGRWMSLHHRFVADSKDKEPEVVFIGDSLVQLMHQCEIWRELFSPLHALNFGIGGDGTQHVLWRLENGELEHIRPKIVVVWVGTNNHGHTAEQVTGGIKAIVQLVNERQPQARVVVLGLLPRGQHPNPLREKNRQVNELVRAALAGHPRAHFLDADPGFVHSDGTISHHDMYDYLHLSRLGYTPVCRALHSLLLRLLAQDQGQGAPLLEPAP
pPAFAH inh – inhibitors of human plasma PAF acetylhydrolase (pPAFAH); Q13093; recombinant pPAFAH, FP-rhodamine probe fluorescence polarization; inhibition, % at 3.39 µM; actives 1.5% (n = 330,000);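 active means inhibition above the mean inhibition across the screen plus 3 SD, cut at about 25% in these data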;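 further: inhibitors block binding of the rhodamine activity-based probe so polarization drops; 0% = enzyme with DMSO and 100% = wells lacking pPAFAH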
Target sequence (Q13093 whole entry, looked up): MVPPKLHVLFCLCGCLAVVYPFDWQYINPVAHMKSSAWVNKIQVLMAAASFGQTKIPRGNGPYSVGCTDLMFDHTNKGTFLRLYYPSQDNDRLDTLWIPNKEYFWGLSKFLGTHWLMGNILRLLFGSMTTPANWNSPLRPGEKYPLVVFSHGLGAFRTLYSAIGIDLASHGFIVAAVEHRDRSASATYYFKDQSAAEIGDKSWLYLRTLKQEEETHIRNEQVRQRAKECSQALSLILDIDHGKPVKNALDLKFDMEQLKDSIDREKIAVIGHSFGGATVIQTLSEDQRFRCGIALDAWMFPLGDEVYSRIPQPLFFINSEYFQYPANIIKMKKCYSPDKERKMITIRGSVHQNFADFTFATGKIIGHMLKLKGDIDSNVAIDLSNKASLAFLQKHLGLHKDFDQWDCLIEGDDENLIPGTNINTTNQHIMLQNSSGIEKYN
pPAFAH confirm – confirmation of human plasma PAF acetylhydrolase (pPAFAH) inhibitors. shares compounds with pPAFAH inh. recombinant pPAFAH, FP-Rh probe fluorescence polarization. inhibition, % at 3.39 µM. actives 72% (n = 2,300). AID 463230;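 active means mean inhibition of the triplicate above the hit cutoff set for the earlier primary screen, cut at about 25% in these data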;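 further: 0% = enzyme with DMSO and 100% = wells lacking pPAFAH enzyme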
An asterisk follows results filed as active; · = not tested or not shown. Sampled rows, rich in hits. Any-hit rate of the full collection: about 2.8%.

SMILES | PAFAH1B2 FP inh | PME-1 primary | PAFAH2 inh | Fam108B inh | PAFAH1B3 FP inh | pPAFAH inh | pPAFAH confirm
COC(=O)CSc1cc(C(=O)c2nccn2C)c2ccccc2n1 | -1.1 | -3.0 | 0.3 | 1.2 | 4.7 | 42.8* | 21.9
O=c1cc(-c2ccc(O)cc2)oc2c(-c3c(O)cc(O)c4c(=O)cc(-c5ccc(O)cc5)oc34)c(O)cc(O)c12 | 39.5* | · | 57.3* | · | 55.8* | 62.7* | 68.2*
Cc1ccc(NC(=O)c2cc(C)n(-c3cccc(C)c3)c2C)cc1 | -0.2 | -3.1 | -5.3 | -4.5 | 4.9 | 71.3* | 76.7*
O=C(Nc1cnc2ccccc2c1)c1ccncc1 | 3.6 | 2.6 | 0.5 | -0.5 | 3.7 | 51.6* | 5.3
CCc1cccc(NC(=O)c2cccc3c2C(=O)N(CC2CCCO2)C3)c1 (centres undefined) | 1.6 | -3.9 | 0.1 | 2.5 | 0.3 | 1.1 | ·
CC(=O)Nc1ccc(-c2csc(Nc3ccccn3)n2)cc1 | 1.3 | 15.8 | 1.9 | -3.8 | 10.9 | 8.9 | ·
C/C(CC(=O)N1CCN(C=O)CC1)=N\NC(=O)c1cc2ccccc2cc1O | 4.6 | 19.4 | 7.5 | 15.6 | 13.5 | 54.0* | 9.2
COc1ccc(C(=O)COC(=O)c2ccccc2C(=O)N(C)c2ccccc2)c(OC)c1 | 1.7 | -3.0 | 1.3 | -4.9 | 3.3 | 12.7 | ·
O=S(=O)(NCc1c(Cl)cccc1Oc1ccccc1)c1ccccc1 | 6.5 | 16.2 | 9.7 | -1.3 | 3.3 | 6.1 | ·
Cc1ccc(N=Cc2cc(Cc3ccccc3Cl)cc([N+](=O)[O-])c2O)c(O)c1 | 8.9 | 9.8 | 11.8 | 2.3 | 7.5 | 47.8* | 62.4*
C=CCOc1c(Br)cc(C2C3=C(CCCC3=O)N(C)C3=C2C(=O)CCC3)cc1OCC | 4.1 | 0.5 | 8.6 | 2.7 | -2.2 | 39.4* | 5.1
COC(=O)CCCC(=O)NC1CCCc2c1cnn2-c1ccc(F)cc1F (centres undefined) | 3.4 | -1.1 | 1.6 | -4.4 | 5.2 | 3.9 | ·
OC(CNCC1CCCO1)Cn1c2ccc(Cl)cc2c2cc(Cl)ccc21 (centres undefined) | 0.9 | -1.6 | -12.6 | 0.8 | -5.8 | 41.0* | 33.6*
O=C(CCc1ccccc1)NNC(=S)NC(=O)c1ccccc1 | 10.6 | -2.6 | 3.7 | 1.3 | 8.7 | 41.1* | -7.8
C(=N\Nc1nc(N2CCCCC2)nc(N2CCCCC2)n1)/c1c[nH]c2ccccc12 | 1.8 | 6.5 | -1.5 | 4.6 | 6.0 | 10.3 | ·
CCn1c(=O)c(C(=O)NCc2ccc(F)cc2)c(O)c2ccccc21 | 8.8 | 1.2 | 5.3 | -1.7 | 4.6 | -3.8 | ·
O=C(CN(C(=O)C1CSC(=O)C1)c1ccc(F)cc1)NCc1ccc2c(c1)OCO2 (centres undefined) | -2.4 | -3.1 | 3.9 | -0.2 | 1.6 | 5.0 | ·
COc1ccc(S(=O)(=O)Nc2c(C(=O)O)[nH]c3ccccc23)c(OC)c1 | 12.1 | 4.4 | 6.5 | 0.7 | 9.4 | 51.0* | 5.1
CCOc1cc(CNCCO)cc(Br)c1OCc1ccc(Cl)cc1Cl | 3.7 | 11.0 | -3.1 | -1.3 | -0.1 | 42.0* | 30.4*
COc1ccc(-c2ccc3c(c2)S(=O)(=O)c2cccc(C(=O)N4CCN(c5ccc(Cl)cn5)CC4)c2C3=O)cc1OC | 5.4 | · | 61.6* | · | -4.4 | 36.4* | 48.9*
Cc1ccnc(Nc2nc(-c3ccc(O)c(O)c3)cs2)c1 | 3.4 | 25.8 | -7.9 | 7.3 | 18.2 | 40.5* | 29.6*
CN(C)c1ccc(/C=N/n2c(C3CCCCC3)n[nH]c2=S)cc1 | 4.8 | -3.8 | 5.6 | -5.0 | 0.7 | 4.2 | ·
O=C(CSCc1ccc(F)cc1)NCc1ccc2c(c1)OCO2 | 1.9 | -4.4 | 2.3 | 0.7 | -2.5 | 12.2 | ·
CC(Oc1ccc(F)cc1)C(=O)Nc1ccccc1C(=O)N1CCCCC1 (centres undefined) | -3.3 | 1.9 | -1.1 | · | 1.4 | -2.8 | ·
O=C(NCc1ccccc1)c1nnc(CS(=O)(=O)c2ccccc2)o1 | 5.1 | -4.0 | 6.6 | -3.9 | -1.2 | 63.2* | -2.0
SMILES | PAFAH1B2 FP inh | PME-1 primary | PAFAH2 inh | Fam108B inh | PAFAH1B3 FP inh | pPAFAH inh | pPAFAH confirm
C/C(=N/NC(=O)c1cc2ccccc2cc1O)C1C(=O)c2ccccc2C1=O | 73.0* | 79.1* | 73.7* | 75.1* | 37.0* | 76.9* | 67.6*
COc1cc(Cl)c(C)cc1NC(=O)CSc1sc2c(O)cc(=O)[nH]c2c1C#N | 9.1 | -23.1 | 14.3 | -0.5 | 12.7 | 40.2* | 30.6*
CC(=O)C1=C(O)CCCC1=NCc1nc2ccccc2[nH]1 | -1.1 | -1.3 | -7.0 | -2.0 | 3.2 | -0.6 | ·
COC(=O)c1[nH]c2cc(OC)ccc2c1NC(=O)CCN1CCCC(C)(C)C1 | 3.0 | -6.5 | -5.7 | 1.6 | -3.7 | 4.7 | ·
C/C(=C\c1ccccc1)C1Nc2cccc3cccc(c23)N1 | · | 9.8 | · | · | · | 12.2 | ·
COc1ccc(-n2c(C)cc(C(=O)Cn3nc(C(=O)O)c4ccccc4c3=O)c2C)cc1 | 6.7 | -13.8 | -3.3 | -4.2 | 6.4 | -0.9 | ·
C(=C\c1ccco1)/C1=NN(c2ccccc2)C(c2ccco2)C1 (centres undefined) | -1.4 | -5.9 | 3.9 | 1.1 | 2.8 | 39.6* | 15.3
CC(=O)Nc1ccc(-c2nc3ccccc3c(=O)o2)cc1 | 0.1 | -11.1 | -5.4 | -2.8 | 5.4 | -6.2 | ·
Cc1cc(C)c(C#N)c(SCCS(=O)(=O)c2ccc(C(C)(C)C)cc2)n1 | -0.5 | -2.1 | 0.7 | 0.1 | -0.3 | -1.6 | ·
COc1cc(/C=N/NC(=O)C(Cc2c[nH]c3ccccc23)NC(=O)OCc2ccccc2)cc([N+](=O)[O-])c1O (centres undefined) | 42.7* | 29.3* | 26.4 | 12.6 | 13.8 | 46.5* | 52.0*
Cc1cc(/C=C(\C#N)C(=O)NCC2CCCO2)c(C)n1-c1ccc(Cl)cc1 (centres undefined) | 1.7 | 3.0 | 3.9 | 0.4 | -7.6 | 66.6* | 68.9*
O=C(O)c1cc(-c2ccc(/C=C3\NC(=O)N(c4ccc(Cl)cc4)C3=O)o2)ccc1Cl | 7.3 | -11.1 | 22.0 | 10.5 | 10.9 | 37.1* | 22.7
Cc1ccc(Cl)cc1NC(=O)COC(=O)C1CC1 | -0.4 | 6.1 | 20.1 | -3.7 | 1.6 | -3.9 | ·
COc1ccc(C(=O)NCc2nnc(SCC(=O)NC3CCCCC3)o2)cc1 | 5.8 | -2.6 | 6.0 | -1.8 | -5.4 | 3.9 | ·
O=C(COC(=O)/C=C/c1ccccc1[N+](=O)[O-])NC1CCS(=O)(=O)C1 (centres undefined) | -0.5 | 1.4 | 5.4 | -2.9 | 1.4 | 9.4 | ·
COc1ccc(-c2oc3ccc(-c4ccc5c(c4)OCO5)cc3c2C#CC2(O)CCCCC2)cc1 | -6.6 | -27.3 | -15.8 | -24.5 | -8.9 | -0.6 | ·
CC(C)C[C@@H](C(=O)NCc1ccco1)N1C(=O)N2CCc3c([nH]c4ccccc34)[C@@]2(C)C1=O | 6.9 | 9.1 | -0.2 | 2.1 | 6.5 | 2.5 | ·
CC(=O)Nc1ccc(S(=O)(=O)Nc2nc3ccccc3nc2Nc2ccc(N)cc2)cc1 | 3.0 | 8.6 | 11.4 | 8.4 | 12.2 | 38.0* | 10.7
COc1ccccc1N1CCN(CCC(=O)Nc2ccc(F)cc2)CC1 | -3.3 | -0.6 | 0.0 | -1.1 | 5.5 | 4.3 | ·

Compound activity deposited in PubChem by The Scripps Research Institute Molecular Screening Center.
